Results: PubChem BioAssay (NCI)
Compounds without any hit were thinned out: in the full panel of roughly 83,000, 20% have a hit.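 A percent growth of 40 corresponds to 60% growth inhibition; 0 means no net growth; -100 means all cells died. Active threshold: below 10.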 A number with no mark means an inactive call. Active and inactive are the calls of the source.

How the values were obtained:
Assay in all cases: NCI-60 one-dose screen, 48 h (100 = growth as untreated, 0 = no growth, -100 = all killed)
Conditions in all cases: 10 µM
SR leukemia = test system: SR leukemia
RPMI-8226 leukemia = test system: RPMI-8226 leukemia
OVCAR-8 ovarian = test system: OVCAR-8 ovarian
OVCAR-5 ovarian = test system: OVCAR-5 ovarian
OVCAR-4 ovarian = test system: OVCAR-4 ovarian
SK-OV-3 ovarian = test system: SK-OV-3 ovarian
IGROV1 ovarian = test system: IGROV1 ovarian
OVCAR-3 ovarian = test system: OVCAR-3 ovarian
HS 578T breast = test system: HS 578T breast
NCI/ADR-RES ovarian = test system: NCI/ADR-RES ovarian
T-47D breast = test system: T-47D breast
BT-549 breast = test system: BT-549 breast
MDA-MB-435 melanoma = test system: MDA-MB-435 melanoma
SW-620 colon = test system: SW-620 colon
MCF7 breast = test system: MCF7 breast
HCT-116 colon = test system: HCT-116 colon
HCC-2998 colon = test system: HCC-2998 colon
KM12 colon = test system: KM12 colon
MDA-MB-468 breast = test system: MDA-MB-468 breast

| SMILES | growth (SR leukemia) | growth (RPMI-8226 leukemia) | growth (OVCAR-8 ovarian) | growth (OVCAR-5 ovarian) | growth (OVCAR-4 ovarian) | growth (SK-OV-3 ovarian) | growth (IGROV1 ovarian) | growth (OVCAR-3 ovarian) | growth (HS 578T breast) | growth (NCI/ADR-RES ovarian) | growth (T-47D breast) | growth (BT-549 breast) | growth (MDA-MB-435 melanoma) | growth (SW-620 colon) | growth (MCF7 breast) | growth (HCT-116 colon) | growth (HCC-2998 colon) | growth (KM12 colon) | growth (MDA-MB-468 breast) |
| --- | --- | --- | --- | --- | --- | --- | --- | --- | --- | --- | --- | --- | --- | --- | --- | --- | --- | --- | --- |
| CCOc1ccc(/C=N/NC(=O)Cn2nc(Cc3ccc([N+](=O)[O-])cc3)c3onc(C)c3c2=O)cc1 | 62.7% | 68.9% | -16.5% (active) | 43.8% | -34.8% (active) | 91.3% | 27.6% | -37.5% (active) | -7.55% (active) | 19.4% | 8.58% (active) | 55.2% | 49.7% | 15.2% | 9.23% (active) | -26% (active) | 29% | 51.3% | -30.7% (active) |
| C/C(=C\CSc1ccccc1C(=O)O)CCCC(C)CCCC(C)CCCC(C)C (centres undefined) | 18.7% | 35% | 54% | 115% | 57.3% | 96.5% | 76.1% | 74.4% | 56% | 43.1% | 37.3% | 80.6% | 71.8% | 55.1% | 50.4% | 34.4% | 18.3% | 46.4% | 60.3% |
| CN1CCN(c2ccc(C(=O)/C=C/c3ccc(OC(F)F)cc3)cc2)CC1 | 6.8% (active) | 5.53% (active) | 44.8% | 80.3% | 59% | 76% | 27.5% | 38.4% | 63.8% | 54.7% | 55% | 19.2% | -37.3% (active) | -32.8% (active) | -71.7% (active) | -62.5% (active) | -48.9% (active) | 6.74% (active) | -60.7% (active) |
| O=C(CSc1nnc(-c2ccc3nc(-c4ccccc4)[nH]c3c2)o1)Nc1ccc(Cl)cc1 | 29.1% | 29.6% | 21.2% | 65.1% | 61.9% | 55.9% | 52.6% | 62.9% | 16.7% | 38.5% | 23.8% | 55% | 40.2% | 66.8% | 16.3% | 36.4% | 22.2% | 33% | 55.8% |
| CCOC(=O)C1=C(N)N(c2ccccc2)C2=C(C(=O)CC(C)(C)C2)C1c1ccccc1OC (centres undefined) | 95% | 100% | 108% | 103% | 102% | 98.2% | 96.9% | 112% | 106% | 96.6% | 92.7% | 105% | 112% | 107% | 89.7% | 101% | 101% | 113% | 88.7% |
| COc1cc(-c2nc3cc(Cl)c(Cl)cc3[nH]2)ccc1OCc1nnc(-c2ccc(Br)cc2)o1 | -34.4% (active) | -23.2% (active) | 15.7% | 39.6% | -92.2% (active) | -11.1% (active) | 42% | -47.6% (active) | -22.5% (active) | 22% | -38.4% (active) | -73.4% (active) | -18.7% (active) | 21.6% | 5.68% (active) | 2.89% (active) | 69.2% | 46.1% | -10.9% (active) |
| CC1=N/C(=C\c2ccc(N(C)C)cc2)C(=O)N1CCc1ccc(S(N)(=O)=O)cc1 | 86.4% | 87.1% | 97.9% | 116% | 99.7% | 95.3% | 103% | 109% | 91.6% | 96.6% | 83.2% | 92.7% | 110% | 112% | 91.8% | 94.3% | 97.5% | 104% | 110% |
| NS(=O)(=O)c1ccc(NC(=O)CSc2ccc(-c3ccccc3)nn2)c(Br)c1 | 85.9% | 83% | 38.3% | 90.4% | 53.8% | 98.7% | 93.8% | 24.9% | 41.1% | 81.6% | 37.4% | 46.3% | 94.4% | 99.5% | 79% | 48.7% | 77.9% | 85.3% | 98% |
| N#Cc1c(NC(=O)c2ccc(C(O)(C(F)(F)F)C(F)(F)F)cc2)sc2c1CCC(=O)C2 | -6.36% (active) | 6.42% (active) | -7.08% (active) | -60.8% (active) | -29.6% (active) | -38.9% (active) | -27.6% (active) | -53.1% (active) | -22% (active) | -60.4% (active) | -60.5% (active) | -64.4% (active) | -45.2% (active) | -52.8% (active) | -62.1% (active) | -77.7% (active) | -95.6% (active) | -53.8% (active) | -90% (active) |
| Cc1noc2c(Cc3ccccc3)nn(CC(=O)N/N=C/c3ccc(F)cc3)c(=O)c12 | 102% | 83.7% | 33.1% | 93.7% | 5.18% (active) | 28.9% | 70.4% | 44.6% | -1.33% (active) | 60.7% | 12.6% | 64.1% | 71.1% | 79.9% | 61.7% | 35% | 67.1% | 86.2% | 85.4% |
| O=C(CSc1nnc(-c2c[nH]c3ccccc23)n1-c1ccccc1)c1ccccc1 | 81.6% | 81.3% | 14.7% | 88.6% | -2.47% (active) | 85.6% | 55.1% | 60.8% | 24.1% | 14.8% | 83.5% | 62.2% | 87.2% | 76.1% | 36.2% | 38% | 83.1% | 69.5% | 77.2% |
| Cc1ccc(C(=O)CSc2nnc(-c3c[nH]c4ccccc34)n2-c2ccccc2)cc1 | 53% | 58.9% | 11.3% | 13% | -15.6% (active) | 24% | 24.2% | 65.2% | -0.727% (active) | -27.7% (active) | 46.7% | 22.4% | 38.6% | 19% | 12.5% | 7.68% (active) | 66.4% | 51% | 48% |
| O=C(CN1CCN(c2ncnc3c2cnn3-c2ccccc2)CC1)Nc1nncs1 | -28.9% (active) | -16.6% (active) | -21.4% (active) | -4.09% (active) | 13.6% | 28.1% | -41.8% (active) | -55.6% (active) | 3.92% (active) | -32.6% (active) | 27.9% | -85.9% (active) | 7.14% (active) | -23.9% (active) | 16.1% | 8.23% (active) | 59.7% | 4.55% (active) | -39.8% (active) |
| COC(=O)c1c(C(=O)OC)c2n(c1C)[C@@H]([C@@H](C)[C@H]1CC[C@H]3[C@@H]4CCC5=CC(=O)CC[C@]5(C)[C@H]4CC[C@]13C)SC2 | 17.9% | -11.5% (active) | 26.7% | 54.2% | 38.5% | 48.7% | 75.9% | 51.4% | 56.6% | 7.08% (active) | 4.62% (active) | -3.38% (active) | 22.4% | 34.2% | 4.29% (active) | 23.2% | 45% | 25.8% | 11.2% |
| CN1C(=O)N(C)C2SC(N/N=C/C=C/c3ccccc3)=NC21 (centres undefined) | 13.2% | 77.1% | 93.1% | 92.8% | 72.4% | 98.4% | 68.5% | 28.8% | 89.7% | 73.9% | 61.8% | 64.1% | -19.6% (active) | 63.9% | 27.6% | 71.6% | 85.3% | 58% | -4.12% (active) |
| Cc1ccc2nc(-c3ccc(-c4nnc(SCC(=O)Nc5ccc(Br)cc5)o4)cc3)[nH]c2c1 | 16.1% | 41.3% | 20.4% | 92.4% | 76.8% | 72.1% | 91.2% | 82.9% | 70.8% | 61.3% | 50.8% | 86.8% | 59.9% | 82.8% | 45.1% | 67.4% | 105% | 70.4% | 80.6% |
